# PubChem BioAssay AID2314 (National Center for Advancing Translational Sciences (NCATS), 2010)
# In all, about 300,000 compounds went through this assay and about 37,000 (12%) were called active. The sample holds actives, similar compounds and a random draw of the others, so the mix is not that of the screen. No stated cut-off is given here; in the data, active means max response mostly above about 13% (no sharp cut-off); inactive means mostly below about 14%.
# Test: Cycloheximide Counterscreen for Small Molecule Inhibitors of Shiga Toxin; further: read at 38.3 µM for the half of the compounds with a filed dose; 0% is about no effect
# Conditions: cell reporter, cycloheximide protein synthesis inhibition counterscreen; stronger effect = higher value
row,Structure (SMILES),max response
1,O=C(CN1CCN(c2ccc(O)cc2)CC1)NC1CCCc2ccccc21 (configuration not stated),-4.39% (inactive)
2,Cc1nnc(NC(=O)C(c2ccccc2)c2ccccc2)s1,-6.29% (inactive)
3,c1ccc(-c2cc(-c3ccccc3)[nH]n2)cc1,36.7% (active)
4,CN(C)CCN(C(=O)C1=COCCO1)c1nc2ccc(Cl)cc2s1,36.4% (active)
5,COCCOC(=O)c1c(C)oc2cc(Br)c(OCC(N)=O)cc12,-1.75% (inactive)
6,Cc1cc(=O)oc2cc(OC(C)C(=O)NCCc3ccc(S(N)(=O)=O)cc3)ccc12 (configuration not stated),-2.25% (inactive)
7,CCNc1c(NS(=O)(=O)c2ccc(C3CCCCC3)cc2)c(=O)oc2ccccc12,-5.65% (inactive)
8,CCOc1cccc(/C(O)=C2/C(=O)C(=O)N(CCOC)C2c2ccncc2)c1 (configuration not stated),3.2% (inactive)
9,Cc1ccc(-c2nc(CSCC(=O)NC3CCN(Cc4ccccc4)CC3)c(C)o2)cc1,-6.12% (inactive)
10,Cc1cc(NC(=O)c2cccc(N3C(=O)CCC3=O)c2)no1,-2.26% (inactive)
11,O=C(N/N=C/c1cccnc1)c1cc2ccccc2cc1O,35.6% (active)
12,CCN(C(=O)CSc1nc2ccccc2n1CC)C1CCS(=O)(=O)C1 (configuration not stated),1.92% (inactive)
13,C=C(C)C1CC=C(C)C(O)C1 (configuration not stated),7.86% (inactive)
14,Cc1cc(C)cc(C(=O)NC(CC(N)=O)c2ccc(N3CCC(N4CCCCC4)CC3)c([N+](=O)[O-])c2)c1 (configuration not stated),-1.84% (inactive)
15,Cc1nn(Cc2ccccc2Cl)c(Cl)c1C(=O)OC(C(=O)NC(N)=O)C(C)C (configuration not stated),-4.81% (inactive)
16,Cc1cccc(NC(=S)NCCN(C2CCCCC2)C2CCCC2)c1,-7.35% (inactive)
17,CC/C(=N\NC(=S)NC(C)C)c1ccc(OC(F)F)cc1,7.39% (inactive)
18,CCOC(=O)C(=Cc1ccccc1OC)C(=O)OCC,2.29% (inactive)
19,COc1ccc2c(C)cc3nnnn3c2c1,-1.91% (inactive)
20,NS(=O)(=O)c1ccc(CCNC(=O)c2ccc(Cl)cc2[N+](=O)[O-])cc1,-2.71% (inactive)
21,COc1ccc(C2Nc3ccccc3C(=O)N2c2ccc(F)cc2)cc1Cn1nnc2ccccc21 (configuration not stated),2.31% (inactive)
22,Cc1ccc(-n2nc3c(c2NC(=O)c2ccc4c(c2)OCO4)CSC3)c(C)c1,-1.7% (inactive)
23,CCCCSCCCNC(=O)C1CCC(CNS(=O)(=O)c2ccc(NC(C)=O)cc2)CC1 (configuration not stated),0.78% (inactive)

row,Structure (SMILES),max response
1,CC(=O)Nc1ccc(CN2CCN(Cc3ccc(F)c(F)c3)C(CCO)C2)cc1 (configuration not stated),-0.733% (inactive)
2,COc1ccc(-c2nc3cc([N+](=O)[O-])ccc3o2)cc1OC,24% (active)
3,COC(=O)c1ccc(CN2C(=O)NC(c3ccccc3)(c3ccccc3)C2=O)o1,-8.22% (inactive)
4,Cc1c(-c2ccccc2)cn2c1-c1ccc(C)n1CC2,-3.8% (inactive)
5,COc1ccc(C(=O)NC2CC(C)(C)Cc3c2cnn3-c2ccccc2)c(OC)c1 (configuration not stated),0.758% (inactive)
6,Cc1cc(S(=O)(=O)c2cc3ccc(O)c(C)c3oc2=O)ccc1F,-4.92% (inactive)
7,O=C(COc1ccc(Cl)cc1)NCc1nnc(SCC(=O)NCC2CCCO2)o1 (configuration not stated),1.5% (inactive)
8,CCN1C(=O)c2cccc3c(S(=O)(=O)Nc4ccccc4O)ccc1c23,9.32% (inactive)
9,Cn1ccc(=NC=C(C#N)C#N)c2ccccc21,1.04% (inactive)
10,O=S(=O)(Nc1ccc2[nH]ncc2c1)c1ccccc1Cl,-3.76% (inactive)
11,O=C(Nc1ccnn1C1CCN(C/C=C/c2ccc(F)cc2)CC1)C1CCCC1,-1.88% (inactive)
12,CCOC(=O)C1(Cc2ccccc2C)CCCN(C(=O)CN2C(=O)CSC2=O)C1 (configuration not stated),42.6% (active)
13,c1c2c(cc3sc(N4CCCCC4)nc13)OCCO2,25.6% (active)
14,CC(=O)c1c(C)[nH]c(C(=O)OCC(=O)Nc2cc(S(=O)(=O)N3CCCCC3)ccc2C)c1C,-1.55% (inactive)
15,Cc1ccc(S(=O)(=O)c2nc(NCCCn3ccnc3)sc2Cl)cc1,-2.37% (inactive)
16,COC(=O)C1(C)CC1(c1ccccc1)c1ccccc1 (configuration not stated),-2.76% (inactive)
17,Cc1cc(C(=O)NCCCc2ccccc2)no1,13.1% (active)
18,Cc1ccc(N(CC(=O)NC2CCCCC2)C(=O)CCCC(=O)Nc2ccccn2)c(C)c1,-2.99% (inactive)
19,CN(C(=O)c1ccccn1)c1nnc(-c2ccccn2)s1,68.8% (active)
20,O=C(NCCSCc1ccccc1)c1ccc(Cl)c(S(=O)(=O)N2CCOCC2)c1,-2.82% (inactive)
21,O=C(C[n+]1cc(Br)cc2ccccc21)c1ccc(F)cc1,3.72% (inactive)
22,COc1cccc(CNS(=O)(=O)c2csc(C(N)=O)c2)c1,-4.05% (inactive)
23,CCOC(=O)/C=c1\s/c(=C\c2ccc(C#N)cc2)c(=O)n1CC(=O)Nc1cccc(C)c1C,-1.86% (inactive)

row,Structure (SMILES),max response
1,Cc1cc(=O)oc2cc(OCCC[n+]3ccccc3)ccc12,1.33% (inactive)
2,COc1ccc(N(C(=O)c2snc(C(N)=O)c2N)C(C(=O)NC2CCCC2)c2ccco2)cc1OC (configuration not stated),-2.38% (inactive)
3,CCOC(=O)Cc1csc(NC(=O)C(C)(C)C)n1,26.6% (active)
4,c1csc(-c2nc(-c3ccncc3)no2)c1,29.3% (active)
5,O=C(Cc1cccs1)N/N=C/c1ccc(OCc2ccccc2)cc1,-2.21% (inactive)
6,CCOc1ccc(-n2c(SCC(=O)OC)nc3sc4c(c3c2=O)CCN(C)C4)cc1,-9.49% (inactive)
7,CCOc1ccc2nc(Nc3nc4ccc(NC(C)=O)cc4s3)sc2c1,-1.98% (inactive)
8,Nc1ccc(Nc2ccccc2)cc1,-1.73% (inactive)
9,CCOc1ccc2nc(C(=O)N3CCCC(C)C3)sc2c1 (configuration not stated),105% (active)
10,CCC(C)c1ccc(NC(=S)NCc2ccccn2)cc1 (configuration not stated),17.3% (active)
11,COc1ccc(NC(=O)Cn2ncn3c(cc4ccccc43)c2=O)c(OC)c1OC,12.5% (inactive)
12,CC1CCCC(NC(=O)c2cccc(N3CCCC3=O)c2)C1C (configuration not stated),44.4% (active)
13,CC(/C=C/c1ccco1)=N/NC(=O)C1COc2ccccc2O1 (configuration not stated),7.66% (inactive)
14,COc1ccc(/C=C(\NC(=O)c2ccc(OC)c(OC)c2)C(=O)NCCc2c[nH]c3ccccc23)cc1,-2.44% (inactive)
15,COC(=O)c1cc2c(N)c(C(=O)c3ccc(Cl)cc3)sc2nc1C(OC)OC,-3.14% (inactive)
16,c1ccc(CCc2nc(-c3ccncc3)no2)cc1,30.3% (active)
17,CCn1cc(S(=O)(=O)c2cccc(C)c2)c(=O)c2cc(F)c(N3CCN(C)CC3)cc21,-2.21% (inactive)
18,Cn1c(Nc2ccccc2)cc(=O)n(C)c1=O,-4.74% (inactive)
19,CCOc1cc(/C=C/c2nc3ccccc3c(=O)[nH]2)cc(Br)c1OC,2.32% (inactive)
20,O=C(Nc1cccc(Cl)c1)Nc1nnc(-c2ccccc2)o1,-4.47% (inactive)
21,CC(NS(=O)(=O)c1ccc(Cl)cc1)C(=O)Nc1ccc2c(c1)OCCO2 (configuration not stated),-1.8% (inactive)
22,COC(=O)c1ccc(CSc2nncn2N)cc1,2.72% (inactive)
23,O=c1c2ccccc2nc2n1C(CSCc1cccc(C(F)(F)F)c1)CS2 (configuration not stated),1.18% (inactive)

row,Structure (SMILES),max response
1,C=CCOc1ccc(C(=O)Nc2ccccc2C(=O)N2CCCC2)cc1,-1.61% (inactive)
2,COc1cccc(C(=O)NNC(=O)c2ccccc2Br)c1,-3.22% (inactive)
3,Cc1cccc(C)c1OC(=O)CSc1nnc(-c2ccccc2)o1,-2.59% (inactive)
4,CC(=O)Nc1cccc(/C(C)=N/NC(=O)c2ccccc2Cl)c1,8.8% (inactive)
5,O=C(c1ccccc1)N1N=C(c2ccccc2O)CC1c1ccc(Br)cc1 (configuration not stated),3.47% (inactive)
6,CC(C)CCOc1ccc(C(=O)C[N+]2(C)CCOCC2)cc1,-6.71% (inactive)
7,CCOc1cc(-c2noc(CCCC(=O)NC3CCCCC3)n2)ccc1OC,-3.29% (inactive)
8,COc1ccc(C(=O)NCC(=O)N/N=C/c2cccnc2)cc1,-4.37% (inactive)
9,CC(=O)c1ccc2c(c1)OCCOCCOc1ccc(C(C)=O)cc1OCCOCCO2,0.857% (inactive)
10,CCOC(=O)CC1(NC(=O)c2cc(COc3cncc(Cl)c3)on2)CCCCC1,11.2% (active)
11,Cn1c(SCC(=O)Nc2ccc(Cl)cc2)nc(O)cc1=O,-0.536% (inactive)
12,Cc1nn(CC(=O)Nc2ccc3c(c2)nc(CN2CCCCC2)n3C)c(=O)c2ccccc12,9.68% (inactive)
13,CCN(CC)CCCNC(=O)c1c(O)c2cc(F)cc3c2n(c1=O)C(C)CC3 (configuration not stated),-7.23% (inactive)
14,O=C(Cc1ccccc1)N1CCN(S(=O)(=O)c2ccc([N+](=O)[O-])cc2)CC1,-3.27% (inactive)
15,COc1ccccc1-c1cnn2c(N3CCOCC3)cc(C)nc12,52% (active)
16,CC(N=Cc1nc(-c2ccccc2)oc1O)c1ccccc1 (configuration not stated),35.7% (active)
17,C#CCN1C(=O)C(O)(CC(=O)c2cc(OC)ccc2OC)c2ccccc21 (configuration not stated),-0.954% (inactive)
18,Cc1ccnc(NC(=O)CCCOc2ccccc2)c1,9.11% (inactive)
19,CCCCCC(O)(CCN1CCCCC1)c1ccccc1 (configuration not stated),-2.5% (inactive)
20,O=C1c2ccccc2S(=O)(=O)N1Cc1c(F)cccc1Cl,-0.645% (inactive)
21,O=C(NCc1ccccc1Cl)C1CCN(c2ncnc3c2nc2n3CCCCC2)CC1,17% (inactive)
22,COc1ccccc1CSc1ncc(-c2ccc([N+](=O)[O-])cc2)[nH]1,29.2% (active)
23,Cc1ccc(SCCSc2ncccn2)cc1,44.5% (active)
